Screening data from PubChem BioAssay.
AMPAR-TARP mod: modulates AMPAR-stargazin complexes. O88602+P19491. HEK293 GluA2+stargazin, membrane potential dye (FDSS), glutamate EC50; hits were called plate by plate, in both directions. calls only at 30 µM. hit rate 3.5% among 40,000. AID 1259245;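 active = any of four per-well response measures lying three or more SD from its plate-wide compound average, in either direction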
GIRK2 act: Activates human GIRK2-containing potassium channels; P48051; 34,000 tested, under 10 active; activation (% efficacy), % for hits at 37.5 µM; HEK293 GIRK2/NPY4 cells, thallium flux fluorescence;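 active = primary screen hit, no activity in plain HEK293 cells, and in GIRK2-only cells above 5% efficacy rising with concentration; inactive = the rest, including fluorescent compounds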;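 note: efficacy is normalized control-subtracted fluorescence 15 s after thallium addition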
Target sequence (P48051 whole entry, looked up): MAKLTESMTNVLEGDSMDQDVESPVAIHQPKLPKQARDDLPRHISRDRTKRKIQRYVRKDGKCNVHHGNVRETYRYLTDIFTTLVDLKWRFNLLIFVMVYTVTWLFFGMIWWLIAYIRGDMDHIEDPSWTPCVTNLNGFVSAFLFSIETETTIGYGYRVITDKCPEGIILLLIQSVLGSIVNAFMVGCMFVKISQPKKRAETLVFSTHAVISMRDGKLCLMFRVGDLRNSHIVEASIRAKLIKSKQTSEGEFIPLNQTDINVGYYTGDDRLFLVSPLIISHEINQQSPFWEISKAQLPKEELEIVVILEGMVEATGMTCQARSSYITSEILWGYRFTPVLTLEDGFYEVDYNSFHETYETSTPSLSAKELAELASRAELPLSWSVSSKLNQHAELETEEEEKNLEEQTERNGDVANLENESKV
* marks the source's active call; other numbers are inactive results; i = inactive; · = no result shown; + = active, no number. Shown is part of a subset that was picked to be rich in hits.

SMILES	AMPAR-TARP mod	GIRK2 act
O=C(NCC(c1cccc2ccccc12)N1CCOCC1)c1cccc(Br)c1 (stereo not drawn)	i	i
O=C(CCCS(=O)(=O)c1ccccc1)Nc1nc(-c2cc([N+](=O)[O-])cs2)cs1	+	i
O=C(CCc1ccccc1)Nc1ccc2c(c1)CN(S(=O)(=O)c1ccccc1)CC2	i	i
O=S(=O)(c1cccs1)N1CCN(Cc2nnnn2-c2ccc(Cl)cc2)CC1	i	i
O=c1ccc(-c2cccs2)nn1CCCNS(=O)(=O)c1ccc(Cl)c(Cl)c1	i	i
Cc1cc(C)cc(NC(=O)C(=O)Nc2ccc([N+](=O)[O-])cc2C)c1	i	·
CCn1nccc1C(=O)Nc1ccc2c(c1)OCCO2	i	i
Cc1ccsc1C(O)CNC(=O)C1c2ccccc2Oc2ccccc21 (stereo not drawn)	+	i
Cc1cc(C)c(S(=O)(=O)n2nc(C)c(C)c2C)c(C)c1	+	·
C=CCN1CC(c2nc3ccccc3n2Cc2c(F)cccc2Cl)CC1=O (stereo not drawn)	i	·
Cc1cc(F)ccc1S(=O)(=O)NCC1CCN(C2CCCC2)CC1	i	i
O=C(NCc1cccc2ccccc12)N(CCc1ccccc1)Cc1ccccn1	+	i
CCCn1c(C2CC(=O)N(C(C)(C)C)C2)nc2ccccc21 (stereo not drawn)	i	·
C=CCN1CC(c2nc3ccccc3n2C(C)c2ccccc2)CC1=O (stereo not drawn)	+	·
CSCCn1c(=NC(=O)c2cc(C)no2)sc2ccccc21	i	i
CCn1nccc1C(=O)Nc1nnc(-c2ccc(OC)cc2OC)o1	+	i
CC(=O)c1ccc(NC(=O)Cn2nc(-c3ccc(Cl)cc3)ccc2=O)cc1	i	i
O=C1CC(c2nc3ccccc3n2Cc2c(F)cccc2Cl)CN1Cc1ccccc1 (stereo not drawn)	+	·
COC(=O)c1ccc2c(=O)n(CCC(=O)N3CCC(Cc4ccccc4)CC3)c(=S)[nH]c2c1	i	i
O=C(c1csc(Nc2ccc(OC(F)F)cc2)n1)N1CCCC1	+	i
COc1ccc(NC(=O)C(=O)c2cn(CC(=O)N3CCOCC3)c3ccccc23)cc1	i	·
CSc1ccccc1C(=O)N(C(=O)N1CCCCC1)c1ccc(Cl)cc1	i	·
COc1ccccc1-c1ccc(=O)n(Cc2cccc3ccccc23)n1	i	i
COc1ccc(S(=O)(=O)CCC(=O)N(CCN(C)C)c2nc3ccc([N+](=O)[O-])cc3s2)cc1	+	·
COCCn1c(SCC(=O)c2c(C)[nH]c3ccccc23)nc2cc(C(=O)NC(C)C)ccc2c1=O	+	·
SMILES	AMPAR-TARP mod	GIRK2 act
CCCN1C(=O)NC2(CCN(C(=O)Nc3cccc(C(F)(F)F)c3)CC2)C1=O	i	i
CCCNC(=O)CCCCn1c(=O)c2ccccc2n(CC(=O)Nc2ccc(OC)c(OC)c2)c1=O	i	·
Cn1cccc(C(=O)N2CCC(CNS(=O)(=O)c3cccc(C(F)(F)F)c3)CC2)c1=O	i	i
c1ccn2cc(CSc3cc(N4CCOCC4)ncn3)nc2c1	+	i
O=C(COc1ccccc1)N1CCC(CNS(=O)(=O)Cc2cccc(F)c2)CC1	i	i
CN(C)CCN(C(=O)CCCS(=O)(=O)c1ccc(F)cc1)c1nc2ccc([N+](=O)[O-])cc2s1	+	·
COC(=O)c1sccc1S(=O)(=O)N(CC(=O)Nc1cccc(OC)c1)c1ccc(Cl)cc1	+	i
COc1cc(Br)c(/C=C/c2ccc3cccc(O)c3n2)cc1OC	i	·
Cc1ccc(CN2C(=O)NC3(CCN(C(=O)Nc4ccc(Cl)cc4)CC3)C2=O)cc1	·	i
COc1cccc(N2CC(c3nc4ccccc4n3Cc3ccccc3Cl)CC2=O)c1 (stereo not drawn)	+	·
COc1ccc(CN2C(=O)C3(OCCCO3)c3cccc(C)c32)cc1OC	i	·
CC1=C(C(=O)Nc2cccc(C(F)(F)F)c2)C(c2ccc3c(c2)OCO3)C2=C(CCCC2=O)N1 (stereo not drawn)	i	·
Cc1nc(Nc2ccc(NC(=O)c3ccc(S(=O)(=O)N(C)C)cc3)cc2)cc(-n2ccnc2)n1	i	i
Cc1ccc(C(=O)Nc2ccc3c(c2)CCCN3C(=O)C(C)C)cc1	i	·
CSc1ccccc1CN1CCC(CNC(=O)/C=C/c2ccccc2)CC1	+	i
CSc1ccccc1C(=O)N(CCc1ccccc1)Cc1ccccn1	i	i
Cc1noc(C)c1C1NCCn2cccc21 (stereo not drawn)	i	i
COc1cc(C)c(C)cc1S(=O)(=O)NCC(O)(c1ccccc1)C1CC1 (stereo not drawn)	i	i
O=C(Nc1ccc2ncsc2c1)c1ccc(C(=O)c2ccccc2)cc1	i	i
O=C(CSc1nc(-c2ccco2)cc(C(F)(F)F)n1)N1CCSCC1	i	·
O=C(NCC(c1cccs1)N1CCOCC1)C1CCCCC1 (stereo not drawn)	+	i
O=C(Nc1cc2c3c(c1)CC(=O)N3CCC2)c1cnccn1	+	i
O=C(Nc1cc(-c2ccccc2)nn1CCO)c1ccc(Cl)s1	+	i
CN(C1CCCC1)S(=O)(=O)c1ccc(C(=O)Nc2nc3ccccc3s2)cc1	i	·
COc1ccc(Nc2nc(N3CCNCC3)nc3ccccc23)c(OC)c1	+	·
SMILES	AMPAR-TARP mod	GIRK2 act
CCCN1C(=O)C(C)(C)COc2cc(NC(=O)CCS(=O)(=O)c3ccccc3)ccc21	i	i
CC(C)(C)c1cc(N2CCN(CCO)CC2)n2ncc(-c3ccccc3)c2n1	i	i
CSc1cccc(N2CC(c3nc4ccccc4n3CCCN(C)C)CC2=O)c1 (stereo not drawn)	i	i
Cc1cc(=O)oc2cc(OCC3CCNCC3)ccc12	+	i
CCOc1ccc(-c2ccc(=O)n(CCNS(=O)(=O)c3ccc(F)cc3)n2)cc1	i	·
COc1cccc(-n2nnnc2SCC(=O)Nc2ccc(Cl)c(C(F)(F)F)c2)c1	i	i
COc1ccc(CNC(=O)c2cc(-c3cccs3)nc3c2c(C)nn3C2CCS(=O)(=O)C2)cc1 (stereo not drawn)	i	i
CCSc1ccccc1C(=O)NCC1(c2ccc(OC)cc2)CCCC1	+	i
COc1ccc(CCS(=O)(=O)NCC2CCN(Cc3cccs3)CC2)cc1	·	i
COC(=O)C(C)n1c(C)cn2c3c(=O)n(C)c(=O)n(C)c3nc12 (stereo not drawn)	+	i
O=C(NCC(O)(c1ccco1)C1CC1)Nc1ccccc1C(F)(F)F (stereo not drawn)	i	i
CCOc1ccccc1C(=O)NC1CC(=O)N(c2ccccc2)C1 (stereo not drawn)	i	·
COc1ccc(S(=O)(=O)N2CCCCC2CC(=O)NCc2ccccc2OC)cc1 (stereo not drawn)	i	·
CCCCc1ccc(-n2c(-c3ccccc3)cn3c4c(=O)n(CC(N)=O)c(=O)n(C)c4nc23)cc1	i	i
COc1ccc(OC)c(C(=O)/C=C/c2ccccc2Cl)c1	+	·
Cc1ccccc1-c1cn(CC(=O)NCc2ccc(F)cc2F)nc1N1CCOCC1	·	i
N#CC(N)Cc1ccccc1 (stereo not drawn)	i	·
CCN1CCN(c2nc3c(c(=O)n(C)c(=O)n3C)n2CCCOc2ccccc2)CC1	+	·
Cc1ccnc(Nc2ccc(N3CCN(S(=O)(=O)c4ccc(F)cc4)CC3)nn2)c1	·	i
CC1=NN(c2ccccc2)C(=O)C1C(=O)c1ccc(C)c(C)c1 (stereo not drawn)	+	i
COc1ccc(N2C(=O)/C(=C/c3ccc(O)c(OC)c3)SC2=S)cc1	i	·
